The text below walks through data of PubChem BioAssay (NCI).

Compounds without any hit were thinned out: in the full panel of roughly 83,000, 20% have a hit.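 Cells were grown in 96-well plates and exposed to the test compound at a single concentration for 48 hours; results are reported as percent growth, with values below 10 considered active.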 A number with no mark means an inactive call. Active and inactive are the calls of the source.

Among the test systems are DU-145 prostate; K-562 leukemia; MALME-3M melanoma; MDA-MB-231 breast; RXF 393 renal; SF-268 CNS; SF-295 CNS; SF-539 CNS; UACC-257 melanoma; M14 melanoma; HCT-15 colon; HT29 colon; SNB-75 CNS; SNB-19 CNS; U251 CNS; PC-3 prostate; SK-MEL-5 melanoma; UACC-62 melanoma; LOX IMVI melanoma; SK-MEL-28 melanoma.
Holding throughout (test): NCI-60 one-dose screen, 48 h (100 = growth as untreated, 0 = no growth, -100 = all killed)
Details in all cases: 10 µM unless noted

With `COc1cc(C(=O)/C=C/c2c(Cl)nc3sccn23)cc(OC)c1OC`, the growth in the assay with DU-145 prostate was 83.8%; with K-562 leukemia, 37.6%; in the assay on MALME-3M melanoma it was 91.9%; with MDA-MB-231 breast it was 77.2%; in the assay on RXF 393 renal it was 79.5%; in the assay on SF-268 CNS it was 77.8%. Further, the growth is 112% in the assay on SF-295 CNS; 86.5% in the assay with SF-539 CNS; 71.3% in the assay with UACC-257 melanoma; 79.4% with M14 melanoma; 59.4% in the assay with HCT-15 colon; 67.5% in the assay on HT29 colon. In addition, the growth with SNB-75 CNS was 70.9%; with SNB-19 CNS, 83%; in the assay on U251 CNS, 77.4%; in the assay with PC-3 prostate it was 70.5%; with SK-MEL-5 melanoma, 86.4%; in the assay on UACC-62 melanoma, 78.7%. In addition, the growth in the assay on LOX IMVI melanoma is 63.8%; in the assay on SK-MEL-28 melanoma it was 93.6%.
As for `COc1ccc(CNC(=O)C(=O)[C@H](Cc2ccccc2)NC(=O)c2[nH]c3ccccc3c(=O)c2C)cc1`, the growth in the assay on DU-145 prostate was 104%; in the assay with K-562 leukemia, 92.9%; in the assay with MALME-3M melanoma, 107%; in the assay with MDA-MB-231 breast, 95.6%; in the assay with RXF 393 renal, 104%; in the assay on SF-268 CNS it was 101%. The growth is 103% with SF-295 CNS; 98.7% in the assay with SF-539 CNS; 98.9% in the assay on UACC-257 melanoma; 99.6% in the assay with M14 melanoma; 103% with HCT-15 colon; 108% in the assay with HT29 colon. In addition, the growth is 87.4% with SNB-75 CNS; 100% in the assay on SNB-19 CNS; 100% in the assay on U251 CNS; 95.1% in the assay with PC-3 prostate; 100% in the assay with SK-MEL-5 melanoma; 95.6% in the assay on UACC-62 melanoma. Besides, the growth was 102% in the assay with LOX IMVI melanoma and 103% in the assay with SK-MEL-28 melanoma.
For the compound `CCOC(=O)C1=C(N)Oc2c(sc3c(C)cccc23)C1c1ccc(OC)cc1` (stereo not given), the growth in the assay on DU-145 prostate is 50.5%; with K-562 leukemia, 10.5%; in the assay with MALME-3M melanoma, 43.9%; with MDA-MB-231 breast, 46.3%; with RXF 393 renal it was 29.8%; in the assay with SF-268 CNS it was 51%. For the same compound, the growth is 19.4% in the assay with SF-295 CNS; 15.4% in the assay with SF-539 CNS; 46.8% in the assay on UACC-257 melanoma; 21.7% in the assay on M14 melanoma; 21.7% with HCT-15 colon; 84.7% with HT29 colon. Besides, the growth with SNB-75 CNS was -3.57% (active); with SNB-19 CNS, 28.8%; in the assay with U251 CNS it was 26.6%; in the assay with PC-3 prostate, 28.7%; in the assay with SK-MEL-5 melanoma it was 52.5%; with UACC-62 melanoma it was 17%. Besides, the growth in the assay on LOX IMVI melanoma is 32.3%; in the assay with SK-MEL-28 melanoma, 46.5%.
As for `Cc1ccc(-c2nc(SCC(=O)Nc3nc(-c4ccc(Cl)cc4)cs3)[nH]c(=O)c2C#N)cc1`, the growth is 103% in the assay on DU-145 prostate; 97.1% with K-562 leukemia; 109% in the assay with MALME-3M melanoma; 110% in the assay with MDA-MB-231 breast; 114% with RXF 393 renal; 98.1% with SF-268 CNS. The growth in the assay on SF-295 CNS was 101%; in the assay with SF-539 CNS, 117%; in the assay with UACC-257 melanoma, 88%; in the assay on M14 melanoma, 91.7%; in the assay on HCT-15 colon it was 90.2%; with HT29 colon, 95.9%. The growth is 87.4% in the assay on SNB-75 CNS; 108% with SNB-19 CNS; 94% in the assay on U251 CNS; 90.3% with PC-3 prostate; 102% in the assay with SK-MEL-5 melanoma; 90.5% in the assay with UACC-62 melanoma. Also, the growth in the assay on LOX IMVI melanoma and in the assay with SK-MEL-28 melanoma was 108% each time.
With `CCCCOc1nc2ccc(OC)cc2cc1-c1cc(-c2ccc(Cl)cc2)nc(-c2ccc(Cl)cc2)c1`, the growth was 114% in the assay with DU-145 prostate; 106% in the assay with K-562 leukemia; 100% in the assay on MALME-3M melanoma; 93.5% in the assay with MDA-MB-231 breast; 101% in the assay on RXF 393 renal; 99.8% with SF-268 CNS. In addition, the growth in the assay on SF-295 CNS was 98.1%; in the assay with SF-539 CNS, 98.3%; in the assay on UACC-257 melanoma, 99.6%; in the assay with M14 melanoma it was 111%; in the assay on HCT-15 colon it was 104%; with HT29 colon, 104%. Besides, the growth was 91.2% in the assay on SNB-75 CNS; 93.6% in the assay on SNB-19 CNS; 102% in the assay with U251 CNS; 96.9% in the assay with PC-3 prostate; 102% in the assay with SK-MEL-5 melanoma; 93.5% in the assay with UACC-62 melanoma. For the same compound, the results for the growth in the assay on LOX IMVI melanoma and in the assay with SK-MEL-28 melanoma were 101% and 104%, respectively.
Take `CCCCCCN(CCCCCC)c1ccc(/C=C2/SC(=O)NC2=O)c(C)c1`: the growth is 102% in the assay on DU-145 prostate; 65.2% in the assay with K-562 leukemia; 72.9% with MALME-3M melanoma; 111% in the assay with MDA-MB-231 breast; 101% in the assay on RXF 393 renal; 89.5% with SF-268 CNS. Also, the growth in the assay on SF-295 CNS is 65.6%; in the assay on SF-539 CNS, 117%; in the assay with UACC-257 melanoma, 103%; in the assay with M14 melanoma it was 90.1%; in the assay with HCT-15 colon, 75.7%; in the assay on HT29 colon it was 79.6%. The growth in the assay with SNB-75 CNS was 78.8%; with SNB-19 CNS it was 96%; in the assay on U251 CNS, 75.5%; in the assay on PC-3 prostate, 69.8%; in the assay on SK-MEL-5 melanoma, 82.1%; with UACC-62 melanoma, 73.1%. Besides, the growth is 86.5% with LOX IMVI melanoma and 93.8% with SK-MEL-28 melanoma.
For the compound `C=CCNc1ccc2c3c(cccc13)C(=O)N(N1C(=O)c3cccc4cccc(c34)C1=O)C2=O`, the growth in the assay on DU-145 prostate is 109%; with K-562 leukemia it was 103%; in the assay on MALME-3M melanoma, 110%; in the assay on MDA-MB-231 breast, 108%; with RXF 393 renal, 104%; in the assay with SF-268 CNS it was 98.1%. Further, the growth in the assay with SF-295 CNS is 102%; with SF-539 CNS, 99.8%; in the assay with UACC-257 melanoma, 98.5%; with M14 melanoma it was 102%; in the assay on HCT-15 colon, 102%; in the assay with HT29 colon it was 103%. In addition, the growth was 90.4% in the assay with SNB-75 CNS; 99.3% in the assay with SNB-19 CNS; 95.4% in the assay on U251 CNS; 106% in the assay on PC-3 prostate; 102% with SK-MEL-5 melanoma; 95.7% with UACC-62 melanoma. The growth was 90.8% in the assay on LOX IMVI melanoma and 108% in the assay on SK-MEL-28 melanoma.
As to `CCOc1cccc(NC2=C(Br)C(=O)C(C)=C(C)C2=O)c1`, the growth in the assay with DU-145 prostate is 104%; with K-562 leukemia, 0.431% (active); with MALME-3M melanoma, 91.4%; in the assay on MDA-MB-231 breast, 34.3%; in the assay on RXF 393 renal it was 113%; with SF-268 CNS, 94.1%. Moreover, the growth in the assay with SF-295 CNS is 101%; in the assay on SF-539 CNS, 94.9%; in the assay on UACC-257 melanoma it was 68%; with M14 melanoma it was 87.1%; in the assay on HCT-15 colon it was 98.6%; in the assay on HT29 colon it was 107%. The growth is 56.3% in the assay with SNB-75 CNS; 94% in the assay with SNB-19 CNS; 97.3% in the assay on U251 CNS; 73.8% in the assay with PC-3 prostate; 89% with SK-MEL-5 melanoma; 81.5% in the assay with UACC-62 melanoma. The growth in the assay on LOX IMVI melanoma is 26%; in the assay on SK-MEL-28 melanoma, 104%.
